For 9 molecules, growth results are on record in PubChem BioAssay (NCI).

Some test systems named below: NCI-H23 lung; NCI-H226 lung; NCI-H322M lung; HOP-62 NSCLC; NCI-H460 lung; HOP-92 NSCLC; NCI-H522 lung; A549/ATCC NSCLC; 786-0 renal; COLO 205 colon; DU-145 prostate; K-562 leukemia; MALME-3M melanoma; MDA-MB-231 breast; SF-268 CNS; SF-295 CNS; SF-539 CNS; UACC-257 melanoma; M14 melanoma; RXF 393 renal.
Common to all, as to assay: NCI-60 one-dose screen, 48 h (100 = growth as untreated, 0 = no growth, -100 = all killed)
Details in all cases: 10 µM unless noted

The panel holds about 83,000 compounds, 20% with a hit somewhere; the sample as a whole holds those more often.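 Percent growth is the endpoint: 0 to 100 indicates growth inhibition (40 means 60% inhibition), 0 means no net growth, and negative values indicate cell death.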 Unmarked numbers belong to inactive results. The source made the active and inactive calls. The calls were made as follows: active = growth percent below 10; inactive = the rest.

With `O=S(=O)(O)c1cccnc1`, the growth in the assay with NCI-H23 lung is 115%; in the assay with NCI-H226 lung, 105%; in the assay on NCI-H322M lung, 84.6%; in the assay on HOP-62 NSCLC, 114%; with NCI-H460 lung it was 109%; in the assay with HOP-92 NSCLC it was 142%. Moreover, the growth with NCI-H522 lung is 109%; with A549/ATCC NSCLC, 125%; in the assay with 786-0 renal, 103%; in the assay on COLO 205 colon, 105%; in the assay on DU-145 prostate, 122%; in the assay on K-562 leukemia, 105%. The growth was 90.1% in the assay on MALME-3M melanoma; 103% in the assay on MDA-MB-231 breast; 103% in the assay with SF-268 CNS; 108% in the assay with SF-295 CNS; 95.8% with SF-539 CNS; 123% in the assay with UACC-257 melanoma. In addition, the growth with M14 melanoma is 140%.
For `O=C(O)c1cc(I)ccc1O`, the growth is 103% in the assay on NCI-H23 lung; 99% in the assay with NCI-H226 lung; 95.7% in the assay on NCI-H322M lung; 100% in the assay with HOP-62 NSCLC; 108% in the assay on NCI-H460 lung; 121% in the assay with HOP-92 NSCLC. In addition, the growth was 111% in the assay with NCI-H522 lung; 93.3% in the assay on A549/ATCC NSCLC; 107% with 786-0 renal; 127% in the assay with COLO 205 colon; 116% in the assay with DU-145 prostate; 114% in the assay with K-562 leukemia. For the same molecule, the growth in the assay on MALME-3M melanoma is 90.3%; with MDA-MB-231 breast, 110%; in the assay on SF-268 CNS it was 111%; in the assay on SF-295 CNS, 105%; in the assay with SF-539 CNS it was 97.7%; in the assay with UACC-257 melanoma, 104%.
Regarding `O=C1NCC2CCCC1C2` (centres undefined), the growth in the assay with NCI-H23 lung is 105%; in the assay on NCI-H226 lung, 104%; in the assay on NCI-H322M lung, 96.8%; in the assay with HOP-62 NSCLC, 115%; with NCI-H460 lung, 120%; in the assay with HOP-92 NSCLC it was 130%. Moreover, the growth with NCI-H522 lung was 90.3%; with A549/ATCC NSCLC, 97.6%; in the assay with 786-0 renal, 99.5%; in the assay with COLO 205 colon, 119%; in the assay on DU-145 prostate, 113%; in the assay with K-562 leukemia it was 106%. Further, the growth with MALME-3M melanoma is 109%; in the assay on MDA-MB-231 breast it was 102%; with RXF 393 renal, 103%; in the assay with SF-268 CNS, 103%; with SF-539 CNS, 111%; in the assay with UACC-257 melanoma it was 81.7%. In addition, the growth in the assay with M14 melanoma was 96.7%.
With `ON1CCCC1`, the growth in the assay with NCI-H23 lung is 108%; in the assay with NCI-H226 lung, 103%; in the assay with NCI-H322M lung, 108%; in the assay with HOP-62 NSCLC it was 108%; with NCI-H460 lung, 109%; with HOP-92 NSCLC, 92.4%. For the same molecule, the growth in the assay on NCI-H522 lung is 91.9%; in the assay on A549/ATCC NSCLC it was 100%; in the assay with 786-0 renal, 98.4%; with COLO 205 colon, 113%; in the assay with DU-145 prostate it was 113%; in the assay with K-562 leukemia it was 90.7%. In addition, the growth was 106% in the assay on MALME-3M melanoma; 114% in the assay with MDA-MB-231 breast; 107% in the assay on RXF 393 renal; 106% with SF-268 CNS; 108% with SF-539 CNS; 102% in the assay with UACC-257 melanoma. Moreover, the growth in the assay on M14 melanoma was 104%.
On to `Nc1nc2nnc(-c3ccccc3)c(-c3ccccc3)n2n1`, for which the growth in the assay on NCI-H23 lung was 97.2%; in the assay with NCI-H226 lung it was 88.3%; with NCI-H322M lung it was 110%; in the assay with HOP-62 NSCLC it was 16.7%; in the assay on NCI-H460 lung, 100%; in the assay with HOP-92 NSCLC it was 61.4%. The growth with NCI-H522 lung is 109%; with A549/ATCC NSCLC it was 101%; with 786-0 renal, 111%; in the assay on COLO 205 colon it was 101%; in the assay with DU-145 prostate it was 98.8%; with K-562 leukemia it was 96.3%. Moreover, the growth is 125% in the assay with MALME-3M melanoma; 88.7% in the assay on MDA-MB-231 breast; 103% in the assay on SF-268 CNS; 71% in the assay with SF-295 CNS; 80.9% in the assay on SF-539 CNS; 103% in the assay with UACC-257 melanoma. Besides, the growth in the assay with M14 melanoma is 127%.
Take `Nc1cc(N)ncn1`: the growth is 95.1% with NCI-H23 lung; 93.9% in the assay with NCI-H226 lung; 103% in the assay with NCI-H322M lung; 112% with HOP-62 NSCLC; 107% with NCI-H460 lung; 96% in the assay on HOP-92 NSCLC. Further, the growth with NCI-H522 lung was 104%; in the assay with A549/ATCC NSCLC, 103%; in the assay on 786-0 renal it was 104%; with COLO 205 colon it was 104%; with DU-145 prostate it was 110%; in the assay on K-562 leukemia it was 91.3%. Also, the growth in the assay with MALME-3M melanoma is 106%; in the assay on MDA-MB-231 breast, 96.1%; with SF-268 CNS it was 102%; in the assay on SF-295 CNS, 104%; in the assay on SF-539 CNS, 99.2%; in the assay with UACC-257 melanoma, 112%. Further, in the assay on M14 melanoma, the growth was 97.2%.
For the molecule `NNc1ncnc2nc[nH]c12`, the growth is 85.2% in the assay on NCI-H23 lung; 47.9% in the assay with NCI-H226 lung; 50.5% in the assay on NCI-H322M lung; 40.7% in the assay on HOP-62 NSCLC; 50.4% with NCI-H460 lung; 86.9% in the assay with HOP-92 NSCLC. The growth with NCI-H522 lung is -15.7% (active); with A549/ATCC NSCLC it was 31.5%; with 786-0 renal, 43.2%; with COLO 205 colon it was 52.5%; with DU-145 prostate, 36.6%; in the assay on K-562 leukemia, 48.4%. In addition, the growth in the assay with MALME-3M melanoma is 120%; in the assay with MDA-MB-231 breast, 14.9%; with SF-268 CNS it was 83.7%; in the assay with SF-295 CNS it was 45.9%; with SF-539 CNS it was 101%; with UACC-257 melanoma it was 45.1%.
In the case of `C=C1SC(=Nc2c(C)cccc2C)N(c2nc(Cl)nc(Cl)n2)C12CCCCC2`, the growth is 103% in the assay on NCI-H23 lung; 104% in the assay with NCI-H226 lung; 85.4% with NCI-H322M lung; 105% in the assay with HOP-62 NSCLC; 110% with NCI-H460 lung; 105% in the assay with HOP-92 NSCLC. The growth was 82.9% in the assay on NCI-H522 lung; 96.2% with A549/ATCC NSCLC; 99.9% with 786-0 renal; 109% with COLO 205 colon; 108% with DU-145 prostate; 95.2% in the assay with K-562 leukemia. Moreover, the growth in the assay on MALME-3M melanoma was 90.3%; in the assay on MDA-MB-231 breast it was 115%; in the assay on RXF 393 renal, 106%; with SF-268 CNS, 107%; with SF-539 CNS, 116%; in the assay with UACC-257 melanoma it was 94.6%. Moreover, in the assay with M14 melanoma, the growth is 97.9%.
As for `Cn1c2ccccc2c2nnc(NCCCCO)nc21`, the growth is 84.3% in the assay with NCI-H23 lung; 83.9% in the assay with NCI-H226 lung; 99.3% in the assay with NCI-H322M lung; 81.6% in the assay on HOP-62 NSCLC; 100% in the assay on NCI-H460 lung; 84.1% in the assay with HOP-92 NSCLC. The growth in the assay on NCI-H522 lung was 95.3%; in the assay on A549/ATCC NSCLC, 92.6%; in the assay with 786-0 renal, 98.8%; in the assay on COLO 205 colon it was 103%; in the assay with DU-145 prostate it was 103%; with K-562 leukemia it was 99.7%. In addition, the growth with MALME-3M melanoma is 98.3%; in the assay with MDA-MB-231 breast it was 99.3%; in the assay on SF-268 CNS it was 91.1%; in the assay on SF-295 CNS it was 113%; in the assay on SF-539 CNS, 92.6%; in the assay with UACC-257 melanoma, 113%. Besides, in the assay on M14 melanoma, the growth is 88%.
